According to PubChem BioAssay:
Calls of active or inactive are those of the source.

Assays:
[1] = tested on: Plasmodium falciparum Sir2 (PF13_0152, Sir2A); test: Plasmodium falciparum Sir2A binding compounds – biochemical, small-molecule microarray, 635 nm fluorescence, primary screen (AID 1098); conditions: fluorescence 635 nm, higher = more signal;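 also: score merges spot fluorescence intensity with its signal-to-noise ratio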
[2] = probe aDKK1 binding to arrayed compounds – biochemical, biotinylated probe, 635/667 nm fluorescence, primary screen (AID 1099); conditions: small-molecule microarray, higher = more signal;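 also: score merges 667nm spot fluorescence with signal to noise across triplicate slides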
[3] = probe aCHRDL2 binding to arrayed compounds – biochemical, biotinylated probe, 635/667 nm fluorescence, primary screen (AID 1100); conditions: small-molecule microarray, higher = more signal
[4] = change in splice reporter luminescence, either direction, cell-based, HEK293, spliceosome inhibition project, primary screen (AID 1101); conditions: HEK293 splicing luciferase reporter, 24 h, higher = more signal, called active from +8 up or from −8 down;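 also: HEK293 cells carrying a splicing-competent luciferase reporter gene; test concentration not given here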
[5] = biological target: Fibroblast growth factor 10 (Homo sapiens) (UniProt O15520); test: compounds binding fibroblast growth factor 10 – biochemical, small-molecule microarray, 635 nm fluorescence, primary screen (AID 1102); conditions: FGF10 binding, fluorescence 635 nm, higher = more signal
Fibroblast growth factor 10 (Homo sapiens), sequence (O15520 whole entry, looked up): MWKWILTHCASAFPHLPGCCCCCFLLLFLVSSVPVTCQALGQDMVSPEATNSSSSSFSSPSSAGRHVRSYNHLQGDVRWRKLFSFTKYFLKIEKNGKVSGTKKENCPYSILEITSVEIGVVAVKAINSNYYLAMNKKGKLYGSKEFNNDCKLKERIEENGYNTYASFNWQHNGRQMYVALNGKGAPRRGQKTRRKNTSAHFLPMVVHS

[6] = tested on: glycogen synthase kinase-3 (GSK3A per assay name; protocol says GSK3B); test: compounds binding glycogen synthase kinase-3 – biochemical, small-molecule microarray, 635 nm fluorescence, GSK3A, primary screen (AID 1103); conditions: fluorescence 635 nm, higher = more signal; also: the record names both GSK3A and GSK3B
[7] = biological target: Epidermal growth factor receptor (Homo sapiens) (UniProt P00533); test: compounds binding epidermal growth factor receptor – biochemical, small-molecule microarray, 635 nm fluorescence, primary screen (AID 1104); conditions: EGFR binding, higher = more signal;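 also: score merges 667 nm emission intensity with spot signal to noise over triplicate slides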
Epidermal growth factor receptor (Homo sapiens), sequence (P00533 whole entry, looked up): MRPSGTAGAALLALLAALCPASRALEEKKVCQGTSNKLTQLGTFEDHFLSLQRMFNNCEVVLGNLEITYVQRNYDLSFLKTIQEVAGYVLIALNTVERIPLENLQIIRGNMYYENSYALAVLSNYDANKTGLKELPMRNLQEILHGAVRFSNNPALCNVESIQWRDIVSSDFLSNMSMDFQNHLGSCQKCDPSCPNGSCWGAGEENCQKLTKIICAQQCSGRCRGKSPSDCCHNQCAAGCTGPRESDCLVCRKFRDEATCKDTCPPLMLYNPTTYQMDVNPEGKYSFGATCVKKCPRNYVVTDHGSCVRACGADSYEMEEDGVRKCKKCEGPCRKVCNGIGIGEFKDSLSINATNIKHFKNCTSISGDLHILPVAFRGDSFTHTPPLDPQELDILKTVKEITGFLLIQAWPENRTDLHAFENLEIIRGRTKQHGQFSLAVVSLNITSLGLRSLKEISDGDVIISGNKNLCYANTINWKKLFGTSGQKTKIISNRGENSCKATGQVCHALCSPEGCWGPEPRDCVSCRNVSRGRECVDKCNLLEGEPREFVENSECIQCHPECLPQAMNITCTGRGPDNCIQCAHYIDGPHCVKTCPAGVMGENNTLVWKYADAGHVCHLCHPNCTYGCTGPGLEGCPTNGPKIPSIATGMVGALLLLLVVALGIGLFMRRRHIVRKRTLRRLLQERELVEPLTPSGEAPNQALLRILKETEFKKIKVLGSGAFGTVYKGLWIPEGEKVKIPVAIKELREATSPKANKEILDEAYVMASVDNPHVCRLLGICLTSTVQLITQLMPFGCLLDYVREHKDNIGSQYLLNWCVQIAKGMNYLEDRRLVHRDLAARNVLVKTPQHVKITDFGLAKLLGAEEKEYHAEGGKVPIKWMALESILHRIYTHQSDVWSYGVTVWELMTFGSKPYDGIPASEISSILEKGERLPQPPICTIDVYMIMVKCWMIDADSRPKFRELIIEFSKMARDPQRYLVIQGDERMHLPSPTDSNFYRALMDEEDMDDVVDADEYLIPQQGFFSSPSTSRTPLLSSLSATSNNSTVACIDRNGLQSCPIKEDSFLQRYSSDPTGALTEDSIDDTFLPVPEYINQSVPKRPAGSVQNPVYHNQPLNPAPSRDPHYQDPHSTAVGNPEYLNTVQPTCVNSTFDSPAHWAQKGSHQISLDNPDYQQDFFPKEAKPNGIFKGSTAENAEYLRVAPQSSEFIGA

[8] = biological target: Follistatin-related protein 3 (Homo sapiens) (UniProt O95633); test: compounds binding follistatin-related protein 3 – biochemical, small-molecule microarray, 635 nm fluorescence, primary screen (AID 1105); conditions: FSTL3 binding, higher = more signal;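 also: score merges emission near 667 nm and signal to noise per printed spot across three slides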
Follistatin-related protein 3 (Homo sapiens), sequence (O95633 whole entry, looked up): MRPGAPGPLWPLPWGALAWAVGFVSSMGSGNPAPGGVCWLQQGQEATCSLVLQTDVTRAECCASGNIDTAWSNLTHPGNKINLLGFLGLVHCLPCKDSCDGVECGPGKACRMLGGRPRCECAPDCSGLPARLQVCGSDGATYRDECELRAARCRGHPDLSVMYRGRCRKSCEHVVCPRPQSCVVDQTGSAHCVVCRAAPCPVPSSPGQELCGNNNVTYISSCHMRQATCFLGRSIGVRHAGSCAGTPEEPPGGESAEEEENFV

[9] = biological target: Dickkopf-related protein 1 (Homo sapiens) (UniProt O94907); test: small molecules binding DKK1 protein – biochemical, small-molecule microarray, 635 nm fluorescence scan, primary screen (AID 1106); conditions: higher = more signal;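 also: score merges emission near 667 nm with signal to noise over three replicate slides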
Dickkopf-related protein 1 (Homo sapiens), sequence (O94907 whole entry, looked up): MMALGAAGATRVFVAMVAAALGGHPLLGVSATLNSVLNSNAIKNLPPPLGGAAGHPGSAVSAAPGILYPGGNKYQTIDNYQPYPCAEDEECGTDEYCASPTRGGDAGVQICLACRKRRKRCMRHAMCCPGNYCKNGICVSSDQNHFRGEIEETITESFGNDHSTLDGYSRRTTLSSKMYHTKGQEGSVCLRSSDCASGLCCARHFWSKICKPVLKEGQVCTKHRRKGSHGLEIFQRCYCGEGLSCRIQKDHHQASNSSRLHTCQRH

[10] = tested on: Inhibin beta A chain (activin A); test: small molecules binding activin A – biochemical, small-molecule microarray, 635 nm fluorescence scan, primary screen (AID 1107); conditions: INHBA, higher = more signal;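 also: mouse activin A protein probed at 4.33 µg/mL on printed slides; score merges bound-protein fluorescence near 667 nm with spot signal-to-noise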
[11] = tested on: Human papillomavirus type 1a protein E7 (residues 44-93); test: small molecules binding HPV E7 44-93 – biochemical, small-molecule microarray, residues 44-93, 635 nm fluorescence, primary screen (AID 1108); conditions: fluorescence 635 nm, higher = more signal;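 also: E7 fragment applied at 1 µg/mL in TBST for 1 h at 4 C; score combines spot fluorescence with its signal to noise ratio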
[12] = hepatitis C replication reporter changes, two-sided – Huh7 cells, luciferase reporter, HCV replication inhibitor project, primary screen (AID 1109); conditions: Huh7 HCV replicon luciferase reporter, 48 h; higher = more signal;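 also: huh7 hepatoma cells harbouring a luciferase neomycin HCV replicon reporter; luciferase luminescence as measure of HCV replicon replication; test concentration not given here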
[13] = biological target: Left-right determination factor 2 (Homo sapiens) (UniProt O00292); test: small molecules binding LEFTY2 protein – biochemical, small-molecule microarray, 635 nm fluorescence scan, primary screen (AID 1110); conditions: higher = more signal
Left-right determination factor 2 (Homo sapiens), sequence (O00292 whole entry, looked up): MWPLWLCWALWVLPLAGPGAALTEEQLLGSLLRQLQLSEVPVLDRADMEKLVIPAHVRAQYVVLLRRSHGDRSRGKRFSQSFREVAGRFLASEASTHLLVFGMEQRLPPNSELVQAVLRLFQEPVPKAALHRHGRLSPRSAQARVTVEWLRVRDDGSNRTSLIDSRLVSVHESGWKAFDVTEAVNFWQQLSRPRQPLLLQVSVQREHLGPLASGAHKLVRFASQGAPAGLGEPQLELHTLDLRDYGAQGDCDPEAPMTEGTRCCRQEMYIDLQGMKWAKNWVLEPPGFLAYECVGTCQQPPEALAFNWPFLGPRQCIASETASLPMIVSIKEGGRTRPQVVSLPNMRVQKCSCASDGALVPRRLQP

[14] = biological target: Calmodulin-1 (Homo sapiens) (UniProt P0DP23); test: small molecules binding calmodulin-1 with EGTA – biochemical, small-molecule microarray, Cy5-labelled CALM1, profiling panel (AID 1111); conditions: Cy5-CALM1 binding fluorescence, higher = more signal;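 also: labelled calmodulin applied in Tris saline Tween buffer holding calcium plus EGTA and DTT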
[15] = biological target: Calmodulin-1 (Homo sapiens) (UniProt P0DP23); test: small molecules binding Ca-loaded calmodulin-1 – biochemical, small-molecule microarray, Cy5-labelled CALM1, plus calcium, artefact control for SMM control-protein annotation, profiling panel (AID 1112); conditions: Cy5-CALM1 binding fluorescence, higher = more signal;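 also: score merges spot fluorescence with signal to noise from triplicate slides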
[16] = probe aWnt5a binding to arrayed compounds – biochemical, biotinylated probe, 635/667 nm fluorescence, primary screen (AID 1113); conditions: small-molecule microarray, higher = more signal;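 also: score merges 667 nm fluorescence intensity with signal-to-noise per printed feature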
[17] = probe aShh binding to arrayed compounds – biochemical, biotinylated probe, 635/667 nm fluorescence, primary screen (AID 1114); conditions: small-molecule microarray, higher = more signal;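 also: probe is biotin-labelled aShh protein from a stem cell growth factor screen; measures binding of labelled protein to compounds printed on the slide; score merges feature fluorescence at 667 nm with signal-to-noise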
[18] = probe aNog binding to arrayed compounds – biochemical, biotinylated probe, 635/667 nm fluorescence, primary screen (AID 1115); conditions: small-molecule microarray, higher = more signal;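 also: probe is biotinylated aNog protein used at 0.15 µg/mL for 1 h at 4 C; z-score combines 667 nm fluorescence of each spot with its signal to noise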
[19] = biological target: Torsin-1A-interacting protein 1 (Homo sapiens) (UniProt Q5JTV8); test: compound microarray binding of lysate hLAP1 – cell lysate, small-molecule microarray, COS7 lysate, 635/667 nm fluorescence, primary screen (AID 1116); conditions: 635 nm fluorescence, higher = more signal
Torsin-1A-interacting protein 1 (Homo sapiens), sequence (Q5JTV8 whole entry, looked up): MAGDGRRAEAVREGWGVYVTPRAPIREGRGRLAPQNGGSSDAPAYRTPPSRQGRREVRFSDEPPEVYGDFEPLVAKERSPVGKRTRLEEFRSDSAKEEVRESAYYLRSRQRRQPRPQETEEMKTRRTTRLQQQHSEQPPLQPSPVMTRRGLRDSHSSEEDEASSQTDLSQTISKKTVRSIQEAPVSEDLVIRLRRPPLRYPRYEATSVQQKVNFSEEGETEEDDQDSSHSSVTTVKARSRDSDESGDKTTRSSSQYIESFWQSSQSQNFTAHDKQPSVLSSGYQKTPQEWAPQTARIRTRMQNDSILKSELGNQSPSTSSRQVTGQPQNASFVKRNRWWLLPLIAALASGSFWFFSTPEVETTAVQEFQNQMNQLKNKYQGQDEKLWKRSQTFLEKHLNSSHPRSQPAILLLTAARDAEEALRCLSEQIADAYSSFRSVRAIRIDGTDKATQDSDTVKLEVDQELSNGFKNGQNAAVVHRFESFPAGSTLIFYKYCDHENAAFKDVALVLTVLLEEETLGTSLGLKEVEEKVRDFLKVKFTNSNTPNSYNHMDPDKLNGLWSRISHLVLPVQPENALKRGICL

[20] = biological target: Alpha-bungarotoxin (Bungarus multicinctus) (UniProt P60615); test: compounds binding labelled alpha-BTX control protein – biochemical, small-molecule microarray, Alexa647 label, 635/667 nm fluorescence, artefact control for SMM control protein annotation, profiling panel (AID 1117); conditions: alpha-BTX-A647 binding fluorescence, higher = more signal
Alpha-bungarotoxin (Bungarus multicinctus), sequence (P60615 whole entry, looked up): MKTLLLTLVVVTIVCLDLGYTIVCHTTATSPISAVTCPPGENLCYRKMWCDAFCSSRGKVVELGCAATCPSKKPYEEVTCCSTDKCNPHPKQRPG

Structure (SMILES)	composite z-score [1]	composite z-score [2]	composite z-score [3]	z-score [4]	composite z-score [5]	composite z-score [6]	composite z-score [7]	composite z-score [8]	composite z-score [9]	composite z-score [10]	composite z-score [11]	z-score [12]	composite z-score [13]	composite z-score [14]	composite z-score [15]	composite z-score [16]	composite z-score [17]	composite z-score [18]	composite z-score [19]	composite z-score [20]
CC=CC(O)C1C=CC2C(=O)N(C)C(=O)C2N1Nc1ccc([N+](=O)[O-])cc1[N+](=O)[O-] (stereo not given)	1.1	0.121	0.636	0.607 (inactive)	-0.49	-1.06	-0.898	-0.79	-0.232	1.11	-0.0226	-0.121	-0.324	-0.086	-0.541	-0.148	0.166	0.0471	-0.345	-0.297
COCCCNC(=O)[C@@]1(Sc2ccc(C)cc2)CC(=O)N(C2Cc3ccccc3C2)[C@@H]1c1ccc(CO)cc1I	0.693	0.59	0.947	-0.697 (inactive)	-0.235	-1.1	-0.689	-1.58	-1.77	0.388	-0.499	-1.05	-1.31	-0.176	0.0685	-0.154	-0.536	-0.0621	-0.354	-0.0078
C=CCC(OC(C)=O)[C@@H]1[C@@H](N(Cc2ccc(-c3ccccc3)cc2)C(=O)c2cccc3ccccc23)c2cc(OCCCO)ccc2N1C(=O)Cc1ccc2ccccc2c1 (stereo not given in full)	-0.417	0.122	0.425	-0.862 (inactive)	0.0665	-0.202	-0.062	-0.0827	-0.169	0.796	-0.106	-0.374	-0.304	-0.29	0.842	-0.108	-0.243	-0.225	0.0247	0.528
COc1ccc(NN2C(C(O)c3ccco3)C=CC3C(=O)N(C4CCCCC4)C(=O)C32)cc1 (stereo not given)	1.39	0.456	0.689	0.157 (inactive)	1.35	1.32	0.423	1.49	0.0006	0.725	1.42	0.224	0.519	0.9	0.267	0.0613	0.0639	0.353	0.605	0.916
CC(=O)NCCCC[C@@H]1NC(=O)[C@@H]2C[C@H](C(=O)O)[C@H](c3ccc(O)cc3)N2C1=O	1.66	-0.106	1.06	-0.905 (inactive)	-0.947	-1.18	-1.7	-1.98	-1.46	-2.08	-0.745	0.117	-2.7	-0.329	0.104	-0.184	-0.221	-0.33	-0.998	-0.371
O=C(O)[C@]1(Cc2ccccc2)N=C(c2ccc(OCCCO)cc2)O[C@@H]1c1ccccc1	0.122	0.568	0.926	0.771 (inactive)	-0.74	-1.23	-0.856	-1.07	-1.16	0.848	-0.218	0.398	-0.539	-0.201	0.206	-0.128	0.0893	0.306	-0.499	-0.905
COCCCNC(=O)[C@]1(CCC(=O)OC(C)(C)C)N=C(c2ccc(OCCCO)cc2)O[C@@H]1c1ccccc1	1.31	1.33	0.701	-0.307 (inactive)	0.417	1.28	-0.301	-0.47	-0.261	-0.497	1.49	-0.151	-0.737	1.59	1	-0.0203	-0.0248	-0.0076	1.49	1.6
CC(C)CN1C(=O)[C@@]2(c3ccc([N+](=O)[O-])cc3)CC(=O)N(CC34CC5CC(CC(C5)C3)C4)[C@@H]2c2ccc(CO)cc21	0.984	0.185	0.807	-0.668 (inactive)	-1.02	-0.853	-1.72	-1.09	-1.48	0.2	-0.746	-1.07	-1.36	0.657	0.0047	-0.152	0.151	0.884	-1.09	0.578
CC(C)(C)OC(=O)CC[C@]1(C(=O)O)N=C(c2ccc(OCCCO)cc2)O[C@H]1c1ccccc1CN=[N+]=[N-]	0.814	0.905	0.764	0.325 (inactive)	0.253	-0.138	-0.554	-0.507	-0.134	0.923	-0.391	0.0879	-0.688	0.32	0.81	-0.136	0.0668	0.718	0.69	-0.489
C=C1C2CC3C(=C4C(CO[C@@H]4[C@H]4CCCN4S(=O)(=O)c4ccccc4[N+](=O)[O-])C4C(=O)N(C)C(=O)C34)CC2C(=O)N1C (stereo not given in full)	0.201	-0.2	-0.427	0.194 (inactive)	0.475	0.0168	-0.0553	0.157	0.298	0.689	-1.04	-0.979	0.0437	-0.0741	-0.0942	-0.152	-0.0769	0.0473	0.231	0.26
COC(=O)[C@@]1(Cc2ccc(OC)cc2)[C@H]2c3cc(C(=O)N4CCCC4)n(CCc4cc5ccccc5[nH]4)c3C[C@H]2CN1C(=O)c1ccccc1	1.52	1.64	1.43	0.0555 (inactive)	0.893	0.591	0.124	1.2	-0.281	0.881	1.41	-1.85	-0.239	2.44	0.913	0.239	-0.19	2.21	2.4	1.21
